“And” between values parts separate entries of the source, which are not always exact repeats. Identical values can stand only once. About 2,000 (36%) of roughly 5,500 compounds were called active. Another 18% or so got no clear call; they are omitted. No stated cut-off is given here; in the data, active means normalized growth mostly below about 0.91 (no sharp cut-off); inconclusive means no clear call, values can overlap the other calls; inactive means mostly above about 0.92. Some of the results follow.
Assay: chemical genetic growth profiling, strain panel (AID 1159580);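 further: tested at 20 µM; growth read once vehicle control cultures reached saturation at 30 °C; 1 = growth at the plate median or of vehicle wells; lower values mean less growth of the strain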
Settings: growth OD
[1] = S. cerevisiae deletion strains, locus YDL101C, strain DUN1, active compounds read low
[2] = S. cerevisiae deletion strains, locus YGR052W, strain FMP48, active compounds read low
[3] = S. cerevisiae deletion strains, locus YHR030C, strain SLT2, active compounds read low
[4] = S. cerevisiae deletion strains, locus YHR079C, strain IRE1, active compounds read low
[5] = S. cerevisiae deletion strains, locus YHR082C, strain KSP1, active compounds read low
[6] = S. cerevisiae deletion strains, locus YJL095W, strain BCK1, active compounds read low
[7] = S. cerevisiae deletion strains, locus YJR066W, strain TOR1, active compounds read low
[8] = S. cerevisiae deletion strains, locus YKL203C, strain TOR2, active compounds read low
[9] = S. cerevisiae deletion strains, locus YLR113W, strain HOG1, active compounds read low
[10] = S. cerevisiae deletion strains, locus YNL183C, strain NPR1, active compounds read low
[11] = S. cerevisiae deletion strains, locus YNL207W, strain RIO2, active compounds read low
[12] = S. cerevisiae deletion strains, locus YOR119C, strain RIO1, active compounds read low
[13] = S. cerevisiae deletion strains, locus YOR231W, strain MKK1, active compounds read low
[14] = S. cerevisiae deletion strains, locus YPL256C, strain CLN2, active compounds read low

Measured: normalized growth

C=CCOc1ccc(/C=C/[N+](=O)[O-])cc1
active: S. cerevisiae deletion strains, locus YAR019C, strain CDC15, active compounds read low 0.0985 | S. cerevisiae deletion strains, locus YBL105C, strain PKC1, active compounds read low 0.0881 | S. cerevisiae deletion strains, locus YBR135W, strain CKS1, active compounds read low 0.0822 | S. cerevisiae deletion strains, locus YBR136W, strain MEC1, active compounds read low 0.095 | S. cerevisiae deletion strains, locus YBR160W, strain CDC28, active compounds read low 0.0851 | S. cerevisiae deletion strains, locus YDL017W, strain CDC7, active compounds read low 0.0853 | S. cerevisiae deletion strains, locus YDL028C, strain MPS1, active compounds read low 0.0971 | [1] 0.108 | S. cerevisiae deletion strains, locus YDL108W, strain KIN28, active compounds read low 0.1 | S. cerevisiae deletion strains, locus YDL132W, strain cdc53, active compounds read low 0.0933 | S. cerevisiae deletion strains, locus YDL214C, strain PRR2, active compounds read low 0.0888 | S. cerevisiae deletion strains, locus YDR052C, strain DBF4, active compounds read low 0.0837 | S. cerevisiae deletion strains, locus YDR054C, strain cdc34, active compounds read low 0.0953 | S. cerevisiae deletion strains, locus YDR477W, strain SNF1, active compounds read low 0.104 | S. cerevisiae deletion strains, locus YER123W, strain YCK3, active compounds read low 0.105 | S. cerevisiae deletion strains, locus YER133W, strain GLC7, active compounds read low 0.096 | S. cerevisiae deletion strains, locus YFL009W, strain cdc4, active compounds read low 0.0895 | S. cerevisiae deletion strains, locus YFL029C, strain CAK1, active compounds read low 0.094 | S. cerevisiae deletion strains, locus YFR003C, strain YPI1, active compounds read low 0.0875 | S. cerevisiae deletion strains, locus YFR019W, strain FAB1, active compounds read low 0.0967 | S. cerevisiae deletion strains, locus YFR028C, strain CDC14, active compounds read low 0.0822 | S. cerevisiae deletion strains, locus YGR040W, strain KSS1, active compounds read low 0.0972 | [2] 0.116 | S. cerevisiae deletion strains, locus YGR092W, strain DBF2, active compounds read low 0.106 | [3] 0.12 | [4] 0.118 | [5] 0.124 | S. cerevisiae deletion strains, locus YHR205W, strain SCH9, active compounds read low 0.00436 | S. cerevisiae deletion strains, locus YIL147C, strain SLN1, active compounds read low 0.116 | [6] 0.124 | S. cerevisiae deletion strains, locus YJL128C, strain PBS2, active compounds read low 0.154 | S. cerevisiae deletion strains, locus YJL157C, strain FAR1, active compounds read low 0.0842 | S. cerevisiae deletion strains, locus YJR016C, strain ILV3, active compounds read low 0.0828 | S. cerevisiae deletion strains, locus YJR066W, strain TOR1 (second series), active compounds read low 0.0922 | [7] 0.118 | S. cerevisiae deletion strains, locus YKL048C, strain ELM1, active compounds read low 0.107 | S. cerevisiae deletion strains, locus YKL067W, strain YNK1, active compounds read low 0.0924 | S. cerevisiae deletion strains, locus YKL101W, strain HSL1, active compounds read low 0.0997 | S. cerevisiae deletion strains, locus YKL193C, strain SDS22, active compounds read low 0.0826 | [8] 0.104 | [9] 0.147 | S. cerevisiae deletion strains, locus YLR133W, strain CKI1, active compounds read low 0.102 | S. cerevisiae deletion strains, locus YLR403W, strain SFP1, active compounds read low -0.00907 | S. cerevisiae deletion strains, locus YML070W, strain DAK1, active compounds read low 0.0908 | S. cerevisiae deletion strains, locus YMR001C, strain CDC5, active compounds read low 0.0861 | S. cerevisiae deletion strains, locus YMR205C, strain PFK2 (second series), active compounds read low 0.095 | S. cerevisiae deletion strains, locus YMR277W, strain FCP1, active compounds read low 0.0876 | S. cerevisiae deletion strains, locus YNL006W, strain LST8, active compounds read low 0.0846 | S. cerevisiae deletion strains, locus YNL020C, strain ARK1, active compounds read low 0.0937 | S. cerevisiae deletion strains, locus YNL161W, strain CBK1, active compounds read low 0.0814 | [10] 0.127 | [11] 0.0904 | S. cerevisiae deletion strains, locus YNL222W, strain SSU72, active compounds read low 0.0824 | S. cerevisiae deletion strains, locus YNL307C, strain MCK1 (second series), active compounds read low 0.102 | S. cerevisiae deletion strains, locus YOL078W, strain AVO1, active compounds read low 0.083 | S. cerevisiae deletion strains, locus YOL136C, strain PFK27, active compounds read low 0.0949 | S. cerevisiae deletion strains, locus YOR061W, strain CKA2, active compounds read low 0.0943 | [12] 0.112 | [13] 0.109 | S. cerevisiae deletion strains, locus YOR329C, strain SCD5, active compounds read low 0.0843 | S. cerevisiae deletion strains, locus YPL031C, strain PHO85, active compounds read low 0.102 | S. cerevisiae deletion strains, locus YPL153C, strain RAD53, active compounds read low 0.0983 | S. cerevisiae deletion strains, locus YPL204W, strain HRR25, active compounds read low 0.0984 | S. cerevisiae deletion strains, locus YPL209C, strain IPL1, active compounds read low 0.0828 | [14] 0.134 | S. cerevisiae deletion strains, locus YPR025C, strain CCL1, active compounds read low 0.0851 | S. cerevisiae deletion strains, locus YPR106W, strain ISR1, active compounds read low 0.0928 | S. cerevisiae deletion strains, locus YPR111W, strain DBF20, active compounds read low 0.154 | S. cerevisiae deletion strains, strain NNK1, active compounds read low 0.1 | S. cerevisiae deletion strains, strain TSCII, active compounds read low 0.0928

CSc1ccc(/C=C/[N+](=O)[O-])cc1
active: S. cerevisiae deletion strains, locus YAL013W, strain DEP1, active compounds read low 0.0558 | S. cerevisiae deletion strains, locus YBR229C, strain ROT2, active compounds read low 0.0536 | S. cerevisiae deletion strains, locus YCL061C, strain MRC1, active compounds read low 0.0551 | [1] 0.0652 | S. cerevisiae deletion strains, locus YDL134C, strain PPH21, active compounds read low 0.0471 | S. cerevisiae deletion strains, locus YDR150W, strain NUM1, active compounds read low 0.582 | S. cerevisiae deletion strains, locus YEL061C, strain CIN8, active compounds read low 0.0542 | [2] 0.131 | S. cerevisiae deletion strains, locus YGR078C, strain PAC10, active compounds read low 0.0514 | [3] 0.0754 and 0.122 | [4] 0.176 | [5] 0.118 | S. cerevisiae deletion strains, locus YHR087W, strain rtc3, active compounds read low 0.0549 | [6] 0.126 | S. cerevisiae deletion strains, locus YJR043C, strain POL32, active compounds read low 0.0504 | [7] 0.114 | S. cerevisiae deletion strains, locus YJR075W, strain HOC1, active compounds read low 0.0722 | S. cerevisiae deletion strains, locus YKL171W, strain NNK1, active compounds read low 0.104 | S. cerevisiae deletion strains, locus YKL190W, strain CNB1, active compounds read low 0.0461 | [8] 0.107 | S. cerevisiae deletion strains, locus YLR039C, strain RIC1, active compounds read low 0.0613 | S. cerevisiae deletion strains, locus YLR058C, strain SHM2 (second series), active compounds read low 0.0502 | S. cerevisiae deletion strains, locus YLR085C, strain ARP6, active compounds read low 0.0653 | [9] 0.179 | S. cerevisiae deletion strains, locus YLR262C, strain YPT6, active compounds read low 0.0583 | S. cerevisiae deletion strains, locus YML094W, strain GIM5, active compounds read low 0.0645 | S. cerevisiae deletion strains, locus YMR219W, strain ESC1, active compounds read low 0.0483 | S. cerevisiae deletion strains, locus YMR263W, strain SAP30, active compounds read low 0.0556 | S. cerevisiae deletion strains, locus YNL153C, strain GIM3, active compounds read low 0.0516 | [10] 0.138 | [11] 0.0972 | S. cerevisiae deletion strains, locus YNL298W, strain CLA4 (second series), active compounds read low 0.0614 | S. cerevisiae deletion strains, locus YNL322C, strain KRE1, active compounds read low 0.0528 | S. cerevisiae deletion strains, locus YNR030W, strain Alg12, active compounds read low 0.0591 | S. cerevisiae deletion strains, locus YOL006C, strain TOP1, active compounds read low 0.068 | [12] 0.119 | [13] 0.133 | S. cerevisiae deletion strains, locus YPL055C, strain LGE1, active compounds read low 0.0721 | S. cerevisiae deletion strains, locus YPL241C, strain CIN2, active compounds read low 0.0816 | [14] 0.17 | S. cerevisiae deletion strains, locus YPR135W, strain CTF4, active compounds read low 0.202 | S. cerevisiae strains, strain wild type, active compounds read low 0.0455

— PubChem BioAssay AID1159580 (chemical genetic matrix, 2015)
